# Source: PubChem
# Rows were chosen to be rich in hits. Some 3.1% of all compounds tested hit in one or more screens of this group.
# Rin1 Abl inh = blocks binding of human Rin1 to Abl | TR-FRET Rin1/Abl binding, biochemical | 0.4% of 360,000 active | inhibition, % at 7.35 µM | P00519+Q13671 | AID 588664; in the data active = inhibition above about 5%, passing the limit was not always enough
# KLK7 zymogen act = activators of human kallikrein-7 zymogen | 0.9% of 370,000 active | activation, % at 7 µM | purified proKLK7, EDANS-DABCYL substrate fluorescence; 100% is mature enzyme control, 0% vehicle;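 active = activation above the mean of all tested compounds plus 3 SD, computed per campaign excluding outliers beyond control limits, cut at about 13% in these data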
# Target sequence (P49862 whole entry, looked up): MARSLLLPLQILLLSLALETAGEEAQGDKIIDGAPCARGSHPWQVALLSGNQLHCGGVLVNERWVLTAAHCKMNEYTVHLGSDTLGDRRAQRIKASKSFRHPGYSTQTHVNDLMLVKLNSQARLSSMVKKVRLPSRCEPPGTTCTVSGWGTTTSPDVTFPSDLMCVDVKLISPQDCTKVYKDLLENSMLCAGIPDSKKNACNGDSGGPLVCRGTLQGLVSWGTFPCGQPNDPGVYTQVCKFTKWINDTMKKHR
# MBD2 DNA inh = MBD2-methylated oligo binding inhibition; Q9UBB5; TR-FRET, MBD2 binding to methylated oligonucleotide; 0.31% of 370,000 active; inhibition, % at 4.4 µM; in the data active = inhibition above about 13%
# UHRF1 MBD2 ctr = human UHRF1 methylated DNA binding inhibitors. UHRF1 binding to methylated oligo, TR-FRET. 0.75% of 370,000 active. inhibition, % at 4.4 µM; in the data active = inhibition above about 21%;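 note: UHRF1 SRA domain binding a hemimethylated CpG hairpin DNA probe; 0% = median of test compound wells and 100% = reference inhibitor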
# LEDGF integ inh = blocks HIV-1 LEDGF/p75-dependent DNA integration | 0.64% of 370,000 active | inhibition, % at 3.7 µM | TR-FRET IN-LEDGF/p75 DNA integration, Eu/Cy5;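 active = inhibition above the screen-wide mean plus 3 SD, cut at about 13% in these data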;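 note: signal is the Cy5 over europium emission ratio at 671 and 618 nm; 0% = plate median of compound wells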
# Neddylation inh = blocks human cullin neddylation; P61081+Q13564; TR-FRET cullin neddylation, biochemical; calls only at 25 µM; 0.58% of 360,000 active; AID 651699; in the data active = inhibition above about 36%
# * marks the source's active call; other numbers are inactive results; i = inactive; nt = no result given; + = active, no number; ! = not confirmed by another sample.
SMILES,Rin1 Abl inh,KLK7 zymogen act,MBD2 DNA inh,UHRF1 MBD2 ctr,LEDGF integ inh,Neddylation inh
CCCCSc1nc2[nH]ncc2c(=O)[nH]1,-1,0,-6,68*,1,i
CCCc1nc2ccc(C)cn2c1Cc1ccccc1OC,0,-1,10,22*,-1,i
CCCc1cc(=O)oc2c(C)c(OCC(=O)N3CCC(C(N)=O)CC3)ccc12,0,0,4,-1,-4,i
O=c1[nH]c(C2CCN(S(=O)(=O)c3ccc4c(c3)OCCO4)CC2)nc2c1nnn2Cc1ccc(F)cc1,1,0,5,27*,-2,i
Cc1cc(Cl)cc(Cl)c1OCCCCN(C)C,2,0,4,22*,3,i
Cc1noc(C)c1S(=O)(=O)Nc1ccc(C(=O)NC2CCCCCC2)cc1,0,-1,11,21*,7,i
Cc1ccc(CNC(=O)CCS(=O)(=O)c2cc3c(cc2Br)CCN3C(=O)C2CC2)o1,nt,0,5,-1,1,nt
O=C(CSc1ccc2nnc(-c3ccc(F)cc3)n2n1)NCc1ccco1,-1,1,-1,4,5,i
CC(NCC(O)c1ccc([N+](=O)[O-])cc1)C12CC3CC(CC(C3)C1)C2 (stereo not drawn),3,0,-4,22*,4,i
CCC(=O)OC1(C)C(=O)C=C2C=C(CCCC(=O)OC)OC=C2C1=O (stereo not drawn),5,3,-4,1,16*,i
CCn1c2ccccc2c2cc(NC(=O)C(=O)N3CCOCC3)ccc21,-1,-11,-1,23*,-5,i
COc1ccc(-c2noc(C3CCCN(C(=O)Nc4ccc(Cl)cc4)C3)n2)cc1 (stereo not drawn),nt,1,4,0,-4,nt
Brc1ccc(C=Nc2ccc(Nc3ccccc3)cc2)s1,7.2*,nt,nt,nt,nt,i
CCC(C)NC(=O)/C(=C/c1ccco1)c1ccccc1 (stereo not drawn),-2,-1,-6,-3,4,i
CCCCNC(=O)C[C@H]1C[C@@]2(C(=O)OC)C(=C[C@H](COCc3ccccc3)O[C@@H]2C)N(Cc2ccc3c(c2)OCO3)C1=O,nt,0,-4,0,-2,nt
Cc1cccc(C(=O)NNC(=O)c2ccc(Br)cc2)c1,0,0,11,21*,-1,i
O=C1C2C3C=CC(CC3)C2C(=O)N1c1nccs1 (stereo not drawn),0,-1,6,21*,0,i
O=C(c1cccc(-n2cccc2)c1)N1CCN(S(=O)(=O)c2ccccc2)CC1,1,0,28*,56*,7,i
COCCCNC(=S)N1CCN(c2nc(-c3ccc(F)cc3)cs2)CC1,2,-1,6,65*,2,i
COc1cc(N)c(C(O)c2nccc3cc(OC)c(OC)cc23)cc1OC (stereo not drawn),1,-1,6,0,1,i
Cc1ccc(CNC(=O)c2ccc(N3CCC4(CC3)CC(c3ccccc3)=NO4)c([N+](=O)[O-])c2)cc1,-2,1,4,22*,1,i
COc1ccc2oc(C(=O)OCC(=O)N(C)CC(=O)Nc3ccc(F)cc3)c(C)c2c1,1,-1,-1,0,-1,+
Cc1c(N2C(=O)/C(=C/c3cccc4ccccc34)SC2=S)c(=O)n(-c2ccccc2)n1C,0,1,-2,31*,3,i
Nc1ccc2nc3c(=O)n(CCc4ccccc4)c(=O)[nH]c3nc2c1,-26,-2,-27,-55,9,i
CC(=O)N(c1ccccc1)c1nc(/C=C/C(=O)O)cs1,2,0,-1,3,3,i
SMILES,Rin1 Abl inh,KLK7 zymogen act,MBD2 DNA inh,UHRF1 MBD2 ctr,LEDGF integ inh,Neddylation inh
Cc1csc(=O)n1CCC(=O)OCC(=O)NCc1ccccc1,-2,0,-1,0,1,i
COc1ccc(C(c2c(NC(=O)c3ccco3)sc(C)c2C)N2CCOCC2)cc1 (stereo not drawn),4,0,8,4,0,+
O=C1Cc2ccccc2C(=O)N1,nt,0,5,-2,25*,i
COc1cc2ccccc2cc1C(=O)OCC(=O)N(C)c1c(N)n(Cc2ccccc2)c(=O)[nH]c1=O,-4,2,4,1,-4,+
Cc1ccc(S(=O)(=O)N(C)C[C@H]2OCCCC[C@@H](C)Oc3ccc(NC(=O)Cc4ccccc4)cc3C(=O)N([C@H](C)CO)C[C@@H]2C)cc1,1,1,4,1,-7,i
O=C(OCC(=O)N1N=C(c2ccc(Cl)cc2)CC1c1ccco1)c1ccccc1O (stereo not drawn),2,1,3,-2,5,i
O=C1c2cccc3cccc(c23)C(=O)N1/N=C/c1ccc(O)cc1O,-8,-2,-8,-18,2,i
CCC(=O)Nc1ccc(C(=O)NNC(=O)c2cc(OC)c(OC)c(OC)c2)cc1,5,0,-2,2,2,i
CCN1C(=NCC(C)C)N[C@@H](c2cccc(F)c2)C(C(=O)OC)=C1C,-4,0,-1,3,2,i
Cc1onc(-c2c(F)cccc2Cl)c1C(=O)N(Cc1ccccc1)C(C)C,0,1,-8,-1,-3,i
NC(=O)c1ccccc1NC(=O)CCn1c(=S)oc2ccccc21,3,0,-4,-2,3,i
Cc1cc(C)n(Cc2ccc(C(=O)NCc3ccco3)o2)n1,-1,0,-9,3,3,i
O=S1(=O)c2ccc(Br)cc2OC[C@H](Cc2ccccc2)N1Cc1cn(Cc2ccc(F)cc2)nn1,nt,1,-1,3,6,nt
CCC(CC)C(=O)Nc1cccc(C(=O)Nc2nccs2)c1,1,-1,-5,1,0,i
Cc1sc2ncn(CC(=O)NCCCC(=O)N3CCN(c4ccccc4)CC3)c(=O)c2c1C,5,-1,-2,-3,-3,i
N=C1CCCN1CC(=O)c1ccc(Br)cc1,-4,1,6,22*,0,i
COc1cc(OC)cc(C(C)c2ccc(C)cc2)c1 (stereo not drawn),nt,nt,4,-1,2,nt
CC1CCC(NC(=O)C2CCC(CNS(=O)(=O)c3ccccc3)CC2)CC1 (stereo not drawn),1,0,2,7,8,i
CC1=C(C(=O)OC(C)C)C(c2cccnc2)C2=C(CCCC2=O)N1 (stereo not drawn),-2,6,-1,91*,1,nt
Nc1ccc2oc(-c3ccc4nc[nH]c4c3)nc2c1,-4,3,-2,-14,-3,nt
Cc1ccc2nc(-c3ccc(Cl)cc3)c(Cc3ccsc3)n2c1,nt,1,-2,15,-1,nt
CCOC(=O)c1cc2c(=O)n3ccccc3nc2n(Cc2ccco2)c1=NC(=O)c1ccc(OC)cc1OC,-3,17*,-5,-1,5,nt
CC(C)CN1C(=O)c2ccc(C(=O)Nc3ccc(OCC(=O)O)cc3)cc2C1=O,1,0,-3,1,0,i
